Source: PubChem BioAssay AID602262 (National Center for Advancing Translational Sciences (NCATS), 2012)

Assay: qHTS Assay for Agonists of the Relaxin Receptor RXFP1: V1B SAR
Details: HEK293 V1B cells, cAMP TR-FRET, 30 min; series mostly up to 78.1 µM; activation: at the top concentration; active = well fitted curve in the direction sought with a large enough effect; inactive = no such curve, though single readings can be large or run the other way
Description: The relaxin hormone is involved in the variety of biological functions in normal tissues and diseases. The role of relaxin is well-established in female reproduction and parturition, mammary gland and endometrial development, maintenance of myometrial quiescence during pregnancy. Relaxin signaling through its G protein-coupled receptor (GPCR) RXFP1 results in ECM remodeling through regulation of collagen deposition, cell invasiveness, proliferation and overall tissue homeostasis. […] Recombinant human relaxin (rhRlx) is currently being tested in clinical trials as a protective agent in congestive heart failure, in treating severe preeclampsia, and as an anti-fibrotic agent in systemic sclerosis. Upon relaxin binding RXFP1 activation leads to the activation of adenylate cyclase (AC) via Gs. cAMP will activate PKA, which phosphorylates many signaling proteins. Thus, detection of cAMP increase is an easy and reliable indication of relaxin receptor activation. To screen for agonists of the relaxin receptor, a HEK293T cell line stably transfected with RXFP1 was used. RXFP1 activation was assayed by changes in cAMP levels as detected with a time-resolved fluorescence energy transfer (TR-FRET) cAMP detection kit. This assay measures activation of a cell expressing V1B, another GPCR targeted by relaxin, to determine the selectivity of compounds for RXFP1. NIH Chemical Genomics Center [NCGC] NIH Molecular Libraries Probe Production Centers Network [MLPCN] MLPCN Grant: R03 MH085705-01A1 Assay Submitter (PI): Alexander Agoulnik
This is a cell-based assay for cAMP second messenger response to screen for agonists of the RXFP2 receptor. The assay was conducted in the presence of a PDE4 inhibitor (Ro 20174). The cells were lysed and the cAMP levels were measured with a TR-FRET cAMP kit. Presence of cAMP in the cell lysate disrupts binding between the cryptate-labeled anti-cAMP and d2-labeled cAMP pair, leading to a decrease in the TR-FRET signal. Data were normalized to the controls for basal activity (buffer only) and 100% activity (29 nM porcine relaxin). The EC50 values were determined from concentration-response data modeled with the standard Hill equation 1536-well assay protocol for the HEK293 V1B cAMP assay: (1) Add 3 ul HEK293 RXFP2 cell culture. 2000 cells/well in DMEM/F12, 10% FBS, 1x Pen/Strep (dispensed offline with MultiDrop Combi). (2) Incubate 16-24 hr at 37C, 5% CO2. (3) Add 1 ul 400uM Ro20174 in DPBS, 0.05% BSA, 0.005% Tween 20. (3) Add 23 nl compounds in DMSO solution. Final concentration was 0.5 - 58 uM. (4) Incubate 30 min at 37C, 5% CO2. (5) Add 1 ul cAMP-d2 in lysis buffer (HTRF cAMP HiRange kit, CisBio). (6) Add 1 ul anti-cAMP antibody-cryptate in lysis buffer (HTRF cAMP HiRange kit, CisBio). (7) Incubate 30 min at room temperature. (6) Detect the assay plate in a ViewLux plate reader (PerkinElmer) with Ex=320 nm, Em1=615 nm and Em2=665 nm. Keywords: relaxin, RXFP1, RXFP2, G-protein coupled receptor, cAMP, agonist, high throughput screening, MLSMR, MLSCN, NIH Roadmap, qHTS and NCGC

activation, inactive:
COc1ccccc1C(=O)Nc1ccccc1C(=O)Nc1cccc(C(F)(F)F)c1 -4.34%
Cc1ccccc1NC(=O)c1ccccc1NC(=O)C1CCCCC1 -4.45%
O=C(Nc1cccc(-c2cccc(C(F)(F)F)c2)c1)c1ccccc1NC(=O)C1CCCCC1 2.41%
COc1ccccc1-c1ccccc1C(=O)Nc1cccc(C(F)(F)F)c1 3.5%
COc1cccc(NC(=O)c2ccccc2NC(=O)C2CCCCC2)c1 -6.38%
O=C(Nc1cccc(F)c1)c1ccccc1NC(=O)C1CCCCC1 -4.78%
COCCOc1ccccc1C(=O)Nc1cccc(C(F)(F)F)c1 -3.76%
CCOc1ccccc1C(=O)Nc1cccnc1C(=O)Nc1cccc(S(=O)(=O)C(F)(F)F)c1 -5.24%
COc1ccccc1C(=O)N(C)c1ccccc1C(=O)N(C)c1cccc(C(F)(F)F)c1 -1.13%
CCCCOc1ccccc1C(=O)Nc1ccccc1C(=O)Nc1cccc(S(=O)(=O)C(F)(F)F)c1 -0.668%
COc1ccccc1C(=O)Nc1cccc(C(=O)Nc2cccc(C(F)(F)F)c2)c1 0.812%
CCCOc1ccccc1C(=O)Nc1ccccc1C(=O)Nc1cccc(S(=O)(=O)C(F)(F)F)c1 0.371%
CCOc1ccccc1C(=O)Nc1cnccc1C(=O)Nc1cccc(S(=O)(=O)C(F)(F)F)c1 2.84%
CC(C)Oc1ccccc1C(=O)Nc1ccccc1C(=O)Nc1cccc(S(=O)(=O)C(F)(F)F)c1 -0.72%
O=C(Nc1ccc(C(F)(F)F)cc1)c1ccccc1NC(=O)C1CCCCC1 2.37%
COc1ccccc1Nc1ccccc1C(=O)Nc1cccc(C(F)(F)F)c1 -2.38%
CN(C)CCOc1ccccc1C(=O)Nc1ccccc1C(=O)Nc1cccc(C(F)(F)F)c1 1.12%
O=C(Nc1cccc([N+](=O)[O-])c1)c1ccccc1NC(=O)C1CCCCC1 1.46%
CCOc1ccccc1C(=O)NCCC(=O)Nc1cccc(S(=O)(=O)C(F)(F)F)c1 3.4%
CSc1cccc(NC(=O)c2ccccc2NC(=O)C2CCCCC2)c1 3.22%
CCOc1ccccc1C(=O)Nc1sccc1C(=O)Nc1cccc(S(=O)(=O)C(F)(F)F)c1 12.3%
COc1ccccc1C(=O)Nc1ccccc1C(=O)N(C)c1cccc(C(F)(F)F)c1 -3.58%
COc1cccc(OC)c1C(=O)Nc1ccccc1C(=O)Nc1cccc(C(F)(F)F)c1 -1.17%
O=C(Cc1ccccc1)Nc1ccccc1C(=O)Nc1cccc(C(F)(F)F)c1 -1.24%
O=C(Nc1cccc(Cl)c1)c1ccccc1NC(=O)C1CCCCC1 -5.01%
O=C(Nc1cccc(SC(F)(F)F)c1)c1ccccc1NC(=O)C1CCCCC1 0.962%
